# According to PubChem BioAssay AID602179 (National Center for Advancing Translational Sciences (NCATS), 2012):
# About 360 (0.092%) of roughly 390,000 compounds were called active. The call rests on the fitted dose curve; in most records, active means well fitted inhibition curve with a large enough effect; inconclusive means small, poorly fitted or top-dose-only effect; inactive means no such curve, though single readings can be large or run the other way. Many of the other results were omitted from the sample, so actives are more common in it than they were.
# Target: Isocitrate dehydrogenase [NADP] cytoplasmic (Homo sapiens) (UniProt O75874)
# Assay: qHTS for Inhibitors of mutant isocitrate dehydrogenase 1 (IDH1): qHTS; further: nearly all actives have a fitted effect of over 65% in size
# Details: IDH1-R132H enzyme, NADPH consumption, diaphorase/resazurin fluorescence; series mostly up to 76.6 µM; activity change, negative = inhibition: at the top concentration
# Source text: Unbiased genomic sequencing for 22 glioma genomes found recurrent mutation of isocitrate dehydrogenase 1 (IDH1) on chromosome 2q33-a gene encoding the cytosolic isoform of IIDH1associated with the tricarboxylic acid cycle (TCA) that catalyzes the oxidative decarboxylation of isocitrate, yielding alpha-ketoglutarate and CO2 via NADP+ to NADPH conversion. Subsequent studies confirmed the recurrent IDH mutations in up to 70% of secondary gliomas and in 10% of AML cases. […] This in effect defines IDH1 as an oncogene, and provides an extraordinary opportunity to discover chemical probes against mutant IDH1 that may translate into much needed new therapies for glioma and AML patients. […] NIH Chemical Genomics Center [NCGC] NIH Molecular Libraries Probe Centers Network [MLPCN] MLPCN Grant: DA032129 Assay Submitter (PI): Lenny Dang, Agios Pharmaceuticals
# IDH1-R132H (0.5 ug/mL) was dispensed into black, solid-bottom 1536-well plates at 3 uL/well in 20 mM Tris-HCl (pH 7.5), 150 mM NaCl, 10 mM MgCl2, 4 mM beta-ME, and 0.05% protease-free BSA. Then, 23 nL of compounds or DMSO were delivered to each well using a pin tool. A pre-read was run on the Viewlux to identify fluorescent compounds (540 nm excitation filter, 598 nm emission filter, bodipy mirror and 2 second exposure). After 30 minutes of incubation with compound, 3 uL of substrate mix were dispensed (0.016 mM NADPH, 2 mM alpha-KG, 20 mM Tris-HCl (pH 7.5), 150 mM NaCl, 10 mM MgCl2, and 0.05% protease-free BSA). Plates were spun for 1 min at 1000xg and incubated at room temperature for 80 min. Then 1.5 uL of each detection reagent component for the coupling system were added (0.12 mg/mL diaphorase and 0.072 mM resazurin, each in 20 mM Tris-HCl (pH 7.5), 150 mM NaCl, 10 mM MgCl2, and 0.05% protease-free BSA ) The protein, substrate and two detection components were maintained at 4 °C throughout the screen. Additionally, the substrate and resazurin reagents were protected from light. The plates were measured on an Envision plate reader for fluorescence signal using a 540 nm excitation filter and 590 nm emission filter with 10 flashes. 1x and 0x (no-enzyme) IDH1-R132H enzyme control were used to normalize %Activity of identified inhibitors; 0x enzyme values corresponded to 100% Activity (full inhibition), while 1x IDH1-R132H enzyme values were used to normalize 0%Activity (no inhibition). Concentration-response curves were fitted to the signals arising from the resulting fluorescence. The concentration-effect curves were then classified based on curve quality (r2), response magnitude and degree of measured activity, and compounds were subsequently categorized based on their curve class. […] Keywords: isocitrate dehydrogenase, IDH1, IDH1-R132H, MLSMR, MLPCN, NIH Roadmap, qHTS, NCGC
# On the % scale 0 is the no-effect control and ±100 the full control effect; potency means the concentration at half of the fitted maximal effect.
# Chain of Isocitrate dehydrogenase [NADP] cytoplasmic (Homo sapiens) (O75874 whole entry R132H, change not shown): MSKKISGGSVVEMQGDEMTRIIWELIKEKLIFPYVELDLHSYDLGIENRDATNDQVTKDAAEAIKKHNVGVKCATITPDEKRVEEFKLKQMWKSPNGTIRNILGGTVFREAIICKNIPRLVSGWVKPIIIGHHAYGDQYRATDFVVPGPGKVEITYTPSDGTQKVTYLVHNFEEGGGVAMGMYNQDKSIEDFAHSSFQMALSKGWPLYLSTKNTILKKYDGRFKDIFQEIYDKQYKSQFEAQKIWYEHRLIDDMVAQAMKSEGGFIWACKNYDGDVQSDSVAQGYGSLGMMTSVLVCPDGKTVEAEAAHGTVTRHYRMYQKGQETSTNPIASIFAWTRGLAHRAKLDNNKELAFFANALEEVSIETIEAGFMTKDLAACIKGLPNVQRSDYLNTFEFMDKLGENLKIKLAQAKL
Structure (SMILES),"activity change, negative = inhibition",Potency
COc1ccc(CCNC(=O)c2ccc3c(c2)nc(C)n3-c2ccc(Br)cc2)cc1OC,6.54% (inactive),–
COc1cc(C(=O)N2CCN(c3ccc(Nc4ccc(C)cc4)nn3)CC2)cc(OC)c1OC,4.91% (inactive),–
O=c1cc(CSc2ncn[nH]2)[nH]c2ccc(F)cc12,11.8% (inactive),–
Cc1ccc(CNC(=O)CSc2c3c(nc4cc(Cl)ccc24)CCCC3)cc1,12.5% (inactive),–
COc1ccc(CN(C(=O)CSc2nnc(-c3ccc(OC)c(OC)c3)o2)c2ccc(F)cc2)cc1,3.1% (inactive),–
CCc1ccc(S(=O)(=O)c2nnn3c2nc(N2CCN(CC)CC2)c2sccc23)cc1,-17.2% (inactive),–
COc1ccccc1Nc1nc(N)nc(N)c1S(=O)(=O)c1ccccc1,8.86% (inactive),–
COc1cccc(-n2ccn(CC(=O)NCc3ccc(C)cc3)c(=O)c2=O)c1,-2.1% (inactive),–
CC1CCCCN1S(=O)(=O)c1ccc(F)c(C(=O)Nc2ccccc2C(F)(F)F)c1 (stereo not given),-7.74% (inactive),–
Oc1ccc(-c2nc3ccc(Cl)cn3c2Nc2ccc3c(c2)OCO3)cc1,-2.86% (inactive),–
CCOC(=O)C1CCN(c2ncnc3c2c(-c2ccccc2)cn3-c2ccc(C)cc2)CC1,1.59% (inactive),–
CN(Cc1ccccc1)c1ccc(-c2nc(-c3ccccc3)no2)cc1[N+](=O)[O-],10.1% (inactive),–
CC(C)c1ccc(Cn2c(COc3ccccc3)nc3ccccc32)cc1,-0.67% (inactive),–
CCCCN(CC)CCCNC(=O)c1nn(C)c2c1CSc1ccccc1-2,-11.4% (inactive),–
CCOc1cccc(C(=O)Nc2nnc(S(=O)(=O)N(C)c3ccc(C)cc3)s2)c1,0% (inactive),–
Cc1c(NC(=O)Cc2ccccc2)cccc1-c1nc2cccnc2s1,0% (inactive),–
CCc1ccc(N(CC)C(=O)CCn2cnc3onc(-c4ccc(F)cc4)c3c2=O)cc1,-16.8% (inactive),–
Cc1ccc2nc(-c3ccc(C)c(NC(=O)Cc4ccccc4)c3)oc2c1,4.91% (inactive),–
Cn1c(COc2ccc(Cl)cc2)nc2ccccc2c1=O,–,52.1 µM (active)
CN(C)c1cccc(C(=O)Nc2nc3ccc(S(=O)(=O)NC(C)(C)C)cc3s2)c1,-9.07% (inactive),–
COc1cc2c(-c3ccc4c(c3)OCO4)c(-c3ccsc3)oc(=O)c2cc1OC,–,10 µM (active)
CCn1cc(C(=O)N(C)Cc2ccccc2)c(=O)c2cc(S(=O)(=O)N3CCCCCC3)ccc21,3.18% (inactive),–
CCN(CCCNC(=O)Cn1ncc2c3ccccc3n(C)c2c1=O)Cc1ccccc1,1.64% (inactive),–
COc1ccc(C(CCN(Cc2ccc(OC)c(OC)c2)C(=O)CCl)c2ccccc2)cc1 (stereo not given),–,36.9 µM (active)

Structure (SMILES),"activity change, negative = inhibition",Potency
O=S(=O)(c1ccc(Br)cc1)c1nnn2c1nc(N1CCOCC1)c1sccc12,7.56% (inactive),–
Cc1ccc2c(c1)N(C(=O)Nc1ccc(Br)cc1F)CCO2,26.6% (inactive),–
CCOC(=O)c1ccc(NC(=O)CCS(=O)(=O)c2ccc(C)cc2)cc1,19.8% (inactive),–
CC(C)NC(=O)c1nn(-c2ccccc2F)nc1CO,-6.1% (inactive),–
COc1cc(C(=O)NCCc2csc3nc(-c4ccccc4C)nn23)cc(OC)c1OC,-17.5% (inactive),–
CCc1ccc(NC(=O)C2CCCN2S(=O)(=O)c2ccc3nc(-c4ccccc4)[nH]c3c2)cc1 (stereo not given),12.1% (inactive),–
Cc1ccc(S(=O)(=O)N(Cc2nc(-c3ccc(Cl)cc3)no2)C2CCCCC2)cc1,0.339% (inactive),–
Cc1ccc(C(=O)NCCSc2c(C)[nH]c3ccccc23)cc1C,15% (inactive),–
COC(=O)c1ccc(-c2c(-c3ccccc3)ncc3cc(OC)c(OC)cc23)cc1,–,39.8 µM (active)
CSc1ccc(C2c3c(oc4ccccc4c3=O)C(=O)N2CCCN2CCOCC2)cc1 (stereo not given),-26.3% (inactive),–
N#Cc1nc(/C=C/c2ccc(F)cc2)oc1NCc1ccc(F)cc1,-16.7% (inactive),–
CC1CN(C(=O)N2CCC(C(=O)NCc3cccs3)CC2)c2ccccc2O1 (stereo not given),13.4% (inactive),–
O=c1[nH]cnc2c1c(-c1ccccc1)cn2-c1ccc(F)cc1,-0.586% (inactive),–
Cc1ccc(CNC(=O)CSc2c(C)cnc3c2c(=O)n(C)c(=O)n3C)cc1,-5.79% (inactive),–
COc1cc(OC)c(C2C=C(C(=O)O)Nc3ncnn32)cc1OC (stereo not given),-1.93% (inactive),–
Cc1cc(N2CCN(c3cccc(C(F)(F)F)c3)CC2)n2nc(-c3ccccc3)nc2n1,-9.04% (inactive),–
O=C(CSc1nc(=O)[nH]c2c1CCCC2)Nc1cc(C(F)(F)F)ccc1Cl,1.58% (inactive),–
CCOC(=O)c1c(C)[nH]c(C)c1S(=O)(=O)N1CCCC(C(=O)NCc2ccccc2Cl)C1 (stereo not given),-13.9% (inactive),–
COc1cc(-c2c(-c3ccc4c(c3)OCO4)noc2C)ccc1F,11% (inactive),–
COc1ccccc1Nc1c2c(nc3ccc(NC(=O)/C=C/c4cc(OC)c(OC)c(OC)c4)cc13)CCCC2,1.05% (inactive),–
CCOC(=O)c1ccc(N2C(=O)c3n[nH]c(C)c3C2c2ccc(O)c(OC)c2)cc1 (stereo not given),8.11% (inactive),–
O=C(c1ccccc1F)N1CCC(c2nc3c(nnn3Cc3cccc(F)c3)c(=O)[nH]2)CC1,7.98% (inactive),–
Cc1nn(-c2nc(-c3ccccc3)cc(C(F)(F)F)n2)c(C)c1Cl,-2.85% (inactive),–
CCOc1cccc(CNC(=O)c2ccc(N3CCCC3)c(NC(=O)Nc3ccccc3CC)c2)c1,-22.9% (inactive),–

Structure (SMILES),"activity change, negative = inhibition",Potency
COc1cc(NC(=O)CSc2nc3nc(C)c(Cc4ccc(C)cc4)c(C)n3n2)cc(OC)c1OC,-14.1% (inactive),–
CCCN(CCC)C(=O)Cn1c(=O)n(-c2ccc(Cl)cc2)c(=O)c2c3c(sc21)CCCCC3,3.66% (inactive),–
COc1ccccc1OCCCn1c(-c2ccc(Cl)cc2)nc2ccccc2c1=O,-10.3% (inactive),–
CCn1c(=O)cc(OCC(=O)Nc2cc(Cl)c(OC)cc2OC)c2ccccc21,-5.22% (inactive),–
O=C(COc1ccc(Cl)cc1)Nc1ccccc1OCc1cc(=O)n2ccccc2n1,-3.61% (inactive),–
Cc1ccc(-c2nnc(Nc3cccc(Br)c3)c3ccccc23)cc1S(=O)(=O)NCC1CCCO1 (stereo not given),-14.4% (inactive),–
O=C(CCc1nc(CN2CCN(S(=O)(=O)c3ccc(F)cc3)CC2)no1)N1CCCCC1,1.03% (inactive),–
Cc1noc(/C=C/N(C)C)c1S(=O)(=O)N1CCCC(C(=O)Nc2cccc(F)c2)C1 (stereo not given),2.9% (inactive),–
CCOc1ccc(CNC(=O)c2ccc3c(c2)nnn3C2CCCC2)cc1,-1.82% (inactive),–
Cc1ccc(Cl)cc1N1CCN(C(=O)c2cnc3c(-c4ccc(F)cc4)c(C)nn3c2C)CC1,-4.49% (inactive),–
O=C(NC(Nc1nc2ccc([N+](=O)[O-])cc2s1)(C(F)(F)F)C(F)(F)F)c1ccccc1,–,9.27 µM (active)
CCOC(=O)c1c(C)oc2nc(C)nc(N(CC(C)C)CC(C)C)c12,-5.12% (inactive),–
CCOC(=O)c1c(S(=O)(=O)NCC(=O)Nc2ccc(Cl)c(C(F)(F)F)c2)c(C)n(C)c1C,0.73% (inactive),–
COc1ccc(-c2nc(C)c(CCNC(=O)c3ccc(C(F)(F)F)cc3)s2)cc1OC,4.38% (inactive),–
COc1ccc(Cn2ccn(Cc3cccc(OC)c3)c(=O)c2=O)cc1,-4.83% (inactive),–
Cc1ccc(CN2CCC(CNC(=O)c3cnn(-c4ccc(C)cc4)c3C3CCN(C(=O)OC(C)(C)C)CC3)CC2)cc1,0.407% (inactive),–
CN(C(=O)CSc1nc2ccccc2n1Cc1ccccc1C#N)c1ccccc1,-6.83% (inactive),–
COc1ccc(NC(=O)CSc2nccn2Cc2ccc3c(c2)OCO3)cc1,-2.7% (inactive),–
COc1ccc(NC(=O)Cn2cc(C(=O)c3ccncc3)c(=O)c3cc(C)ccc32)cc1Cl,-15.1% (inactive),–
CCC(=O)N1N=C(c2ccc(OC)cc2)CC1c1cn(-c2ccccc2)nc1-c1cccs1 (stereo not given),6.3% (inactive),–
CCc1ccc(CNC(=O)c2cc3c(=O)n(CC)c4ccccc4c3s2)cc1,-6.61% (inactive),–
COc1cc(OC)c(N(C)C(=O)c2cc3c(=O)oc4ccccc4c3s2)cc1Cl,-4.35% (inactive),–
COc1cc2nc(SCC(=O)Nc3ccccc3F)n3nc(-c4ccccc4)nc3c2cc1OC,0% (inactive),–
COc1cccc(-c2nc(CS(=O)(=O)CC(=O)N3CCN(c4cc(C)ccc4C)CC3)c(C)o2)c1,-8.51% (inactive),–

Structure (SMILES),"activity change, negative = inhibition",Potency
CCN(CC)C(=O)CSc1nc2ccsc2c(=O)n1Cc1ccccc1Cl,8.23% (inactive),–
CCOc1ccc(NC(=O)C(=O)NCCc2csc3nc(-c4ccccc4F)nn23)cc1,-15.9% (inactive),–
O=C1N(Cc2ccccc2)c2ccc(Cl)cc2C1(O)c1c[nH]c2ccccc12 (stereo not given),7.28% (inactive),–
Cc1ccccc1CCNC(=O)C1CCN(c2nc3ccccc3nc2C(F)(F)F)CC1,4.43% (inactive),–
CCOc1ccc(NC(=O)c2cn(C3CCCCC3)c(=O)c3c2c2ccccc2n3C)cc1,-10.2% (inactive),–
CCCn1c2ccccc2c2cnn(CC(=O)N(CC)c3cc(C)ccc3C)c(=O)c21,-8.48% (inactive),–
Cc1nn(-c2ccc(N3CCCCC3)nn2)c(C)c1CCC(=O)NCc1ccccc1F,0% (inactive),–
Cc1cccc(OCCCC(=O)Nc2sc3c(c2C(N)=O)CCC(C)C3)c1 (stereo not given),15.6% (inactive),–
CCc1ccccc1NC(=O)Cc1ccc(NC(=O)N2CCCCc3ccccc32)cc1,9.63% (inactive),–
CCCc1nc2c(c(=O)c3ccccc3n2C)c(=O)n1C1CCCCCC1,–,46.5 µM (active)
Cc1ccc(Nc2nc3ccccc3nc2-n2nc(C)cc2C)c(Cl)c1,0% (inactive),–
CCOC(=O)c1ccc(NC(=O)Cn2c(=O)n(-c3ccc(C)cc3)c(=O)c3c2cnn3C)cc1,0% (inactive),–
CCCCOc1ccc(Cn2c(=O)oc3ccc(C)cc32)cc1OC,0.174% (inactive),–
O=C(CCc1cn(Cc2ccc(F)cc2)c2ccccc12)NC1CCCCC1,-2.83% (inactive),–
COc1ccccc1NC(=O)C1=C(C)Nc2nc(SCC(=O)c3ccc(C)cc3)nn2C1c1ccccc1C (stereo not given),9.04% (inactive),–
CCOc1ccc(NC(=O)c2c(NCc3cccc(OC)c3OC)sc3c2CCC3)cc1,-16.2% (inactive),–
Cc1ccc(Cl)cc1NC(=O)C(C)n1nnc2sc(-c3ccccc3)cc2c1=O (stereo not given),-9.89% (inactive),–
COc1ccc(CNC(=O)c2cc3c(s2)-c2ccccc2OC3)cc1,7.22% (inactive),–
COc1ccc(C(=O)Nc2ccc(-n3nncc3-c3ccccc3)cc2)cc1OC,-24.8% (inactive),–
O=C(/C=C/c1ccccc1)Nc1cc(-c2nc3cc(Cl)ccc3o2)ccc1Cl,3.86% (inactive),–
COc1cc(C(=O)N(Cc2ccc(C(C)C)cc2)C2CCS(=O)(=O)C2)cc(OC)c1OC (stereo not given),8.8% (inactive),–
Cc1ccc(-c2ccc(CCC(=O)O)n2-c2ccc(C(N)=O)cc2)cc1,-7.5% (inactive),–
CCCN1CCN(CCCNC(=O)c2ccc3nc(Cc4ccccc4)oc3c2)CC1,29.4% (inactive),–
